Screening results deposited in PubChem BioAssay by Broad Institute.
Sampled rows, rich in hits. Any-hit rate of the full collection: about 4%.
DENV2 CPE rescue: protects cells from dengue virus 2 cytopathic effect; DENV2-infected cells, cytopathic effect rescue, plate reader; CPE inhibition, % at 9.99 µM; actives 1.7% (n = 350,000); AID 651640; in the data active = CPE inhibition above about 20%, passing the limit was not always enough; inconclusive = no clear call, values can overlap the other calls; tested in BHK-21 cells;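 also: 0% = median of neutral control wells and 100% = median of positive control wells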
RAD52 inh: blocks human RAD52 DNA annealing; P43351; recombinant RAD52 DNA annealing, FRET fluorescence; inhibition, % at 18.7 µM; actives 0.46% (n = 360,000); AID 651710;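 active = every replicate showing at least 50% inhibition; inconclusive = mean inhibition at least 50% but not in every replicate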
MLL AF4-AF9 inh: inhibitors of human MLL-AF4/AF9 interaction; P42568; AlphaScreen, biotin-AF4 peptide binding to FLAG-AF9; inhibition, % at 10 µM; actives 0.47% (n = 350,000); AID 651704;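 active = every replicate reaching a set inhibition limit, whatever the replicate mean, cut at about 25% in these data; inconclusive = mean inhibition reaches that limit but some replicates miss it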;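 also: 0% = plate neutral control median and 100% = total signal loss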
Target sequence (P42568 whole entry, looked up): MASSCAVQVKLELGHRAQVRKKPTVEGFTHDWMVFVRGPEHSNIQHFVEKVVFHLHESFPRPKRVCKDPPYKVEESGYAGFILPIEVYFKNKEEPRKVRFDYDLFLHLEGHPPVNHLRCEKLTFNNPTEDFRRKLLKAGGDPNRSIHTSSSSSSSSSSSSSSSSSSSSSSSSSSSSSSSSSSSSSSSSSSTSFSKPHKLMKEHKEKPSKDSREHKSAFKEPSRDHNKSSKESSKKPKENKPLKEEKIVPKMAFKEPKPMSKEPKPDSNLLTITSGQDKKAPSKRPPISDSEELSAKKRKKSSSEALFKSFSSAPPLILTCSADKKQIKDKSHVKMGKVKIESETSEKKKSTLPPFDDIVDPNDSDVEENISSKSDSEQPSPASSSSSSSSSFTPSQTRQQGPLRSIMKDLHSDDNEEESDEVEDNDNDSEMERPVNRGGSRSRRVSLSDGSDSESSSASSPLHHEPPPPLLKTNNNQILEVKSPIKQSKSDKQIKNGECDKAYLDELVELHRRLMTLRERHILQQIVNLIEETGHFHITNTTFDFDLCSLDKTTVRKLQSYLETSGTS
FGF22 binding: shifts melting point of recombinant human FGF22. Q9HCT0. recombinant FGF22 thermal shift, SYPRO orange fluorescence; percent of sucrose octasulfate shift, DMSO zero. activity (Tm shift, normalised), % at 9.99 µM. actives 1.5% (n = 340,000);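 active = mean Tm shift, scaled 0 neutral to 100 positive control, at about 1.3% or above, every replicate too, limit read from the data; inconclusive = no clear call, values can overlap the other calls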
ERAP1 inh: inhibitors of human ERAP1 aminopeptidase. recombinant ERAP1, Leu-AMC fluorescence, 60 min. inhibition, % at 10.7 µM. actives 0.15% (n = 340,000). AID 652197;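 active = mean replicate inhibition of at least 30%, or all replicates individually reaching that 30% level; inactive = mean below 30% and not every replicate reaching it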;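 also: 0% = neutral control wells and 100% = L-leucinethiol positive control wells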
* hit, by the source's call; u = inconclusive; x = no result shown; ! = a repeat was not active.

SMILES	DENV2 CPE rescue	RAD52 inh	MLL AF4-AF9 inh	FGF22 binding	ERAP1 inh
CCn1cc(/C=C(\NC(=O)c2cc(OC)c(OC)c(OC)c2)C(=O)NCCCN2CCOCC2)c2ccccc21	-0.9	-13.7	25.5*	0.1	-3.1
C[C@H]1CCCCO[C@H](CN(C)Cc2ccc3c(c2)OCO3)[C@@H](C)CN([C@@H](C)CO)C(=O)c2cc(NC(=O)Nc3ccc4c(c3)OCO4)ccc2O1	-23.4	41.3	28.7*	-0.7	1.0
C[C@H](CO)N1C[C@H](C)[C@@H](CN(C)C(=O)Nc2ccccc2)Oc2c(NS(=O)(=O)c3ccccc3)cccc2C1=O	25.5*!	28.8	-6.1	-0.2	-4.9
O=C(Nc1cc(F)ccc1F)N1CC(=O)N2[C@H](C1)[C@@H](c1ccc(C#CC3CCCC3)cc1)[C@@H]2CO	3.7	-11.1	5.4	x	-1.1
CCCNC(=O)N1CCC2(CC1)CN(C(=O)COC)[C@H](CO)c1[nH]c3cc(OC)ccc3c12	28.4*	-8.8	-1.2	-0.1	0.7
O=C(Nc1ccccc1F)N[C@H]1CC[C@@H](CC(=O)N2CCCCC2)O[C@H]1CO	-4.1	-2.7	-3.1	-0.5	-4.7
O=C(NC1CCCC1)[C@@H]1[C@@H](CO)[C@@H]2Cn3c(ccc(-c4ccccc4)c3=O)[C@H]1N2	-2.4	5.8	-1.0	x	2.2
CNC[C@@H]1OCCCC[C@H](C)Oc2ccc(NC(=O)Cc3ccccc3)cc2C(=O)N([C@H](C)CO)C[C@@H]1C	-7.0	-28.7	-1.2	-0.2	-2.7
COC(=O)c1c(NC(=O)C(Cl)Cl)sc2c1C(C(=O)OC)CC2 (centres undefined)	122.4*	-13.6	-1.5	-0.1	6.2
CO[C@@H]1CN(C)C(=O)c2ccc(NC(=O)c3cnccn3)cc2OC[C@@H](C)NC[C@H]1C	-1.3	-47.3	-3.8	0.0	-3.8
CO[C@@H]1CC[C@@H]2CCN(C)C(=O)[C@@H](C)CN(C)C(=O)c3cc(C#N)ccc3OC[C@@H]1O2	-0.7	1.8	0.3	0.1	0.3
Cc1ccc(C)c(N(C(=O)c2csnn2)C(C(=O)NC2CCCCC2)c2ccccn2)c1 (centres undefined)	0.8	-5.8	37.3*	-0.2	2.4
Clc1ccc(CNc2ncnc3[nH]ncc23)c(Cl)c1	-4.2	4.9	2.9	43.2*	3.5
CO[C@H]1CN(C)C(=O)c2cc(NC(=O)c3ccc(Oc4ccccc4)cc3)ccc2OC[C@H](C)NC[C@H]1C	-3.9	52.7*	-0.2	0.1	3.9
CCCNC(=O)c1csc(Nc2cccc3ccccc23)n1	7.3	-12.1	-3.1	0.2	x
Cc1cc(C)n2cc(CSc3ncn[nH]3)nc2n1	-3.4	-8.2	-1.7	43.2*	6.6
Cc1ccc(S(=O)(=O)N2CCCc3ccccc32)cc1	-4.1	-3.3	-2.5	0.0	0.5
Cn1cnc(C(=O)N2CCN(C(=O)OC(C)(C)C)CC2)c1C(=O)N1CCN(C(=O)OC(C)(C)C)CC1	-2.0	-8.5	-6.5	-0.1	105.8*
CO[C@@H]1CN(C)C(=O)c2cc(NC(=O)Nc3c(C)noc3C)ccc2OC[C@@H](C)N(C)C[C@H]1C	x	x	0.7	x	x
OC[C@H]1[C@H](c2ccc(C#Cc3ccccc3)cc2)[C@H]2CN(Cc3cncnc3)CCCCN21	2.8	7.4	2.9	0.0	-0.2
CN1C[C@@H]2C[C@@H](c3cccn3-c3nccs3)N3CCC[C@@]23C1=O	u	-8.6	-1.7	43.4*	3.4
C[C@@H]1CN([C@@H](C)CO)C(=O)c2cc(NC(=O)c3ccccc3)ccc2O[C@@H](C)CCCCO[C@@H]1CN(C)C(=O)CCC(F)(F)F	28.6*	14.4	-9.6	0.0	-4.5
COc1ccc2oc(C(=O)OC(C)C(=O)N3CCC(C)CC3)c(C)c2c1 (centres undefined)	34.1*	-5.6	-2.0	0.0	3.6
COc1ccc2c3c([nH]c2c1)[C@H](CO)N(C(=O)Nc1ccc(F)cc1)CC31CN(CC2CC2)C1	29.2*	x	10.1	0.0	x
CN(C)CC(=O)N1[C@@H]2c3ccc(-c4cccnc4)c(=O)n3C[C@H]1[C@H](CO)[C@H]2C(=O)NC1CCCC1	2.8	-2.3	-1.7	x	-5.1
SMILES	DENV2 CPE rescue	RAD52 inh	MLL AF4-AF9 inh	FGF22 binding	ERAP1 inh
CCOn1c(=O)c(-c2ccc(C)cc2)[n+]([O-])c2ccccc21	2.1	-6.8	5.7	-0.2	5.7
CCC(=O)N(C)C[C@@H]1Oc2ncc(-c3ccc(C)cc3)cc2C(=O)N([C@H](C)CO)C[C@H]1C	-1.6	15.8	-11.6	0.0	1.8
COc1ccc2c3c(n(C)c2c1)[C@@H](CO)N(C(=O)C1CC1)CC31CN(C(=O)Nc2cccc(F)c2)C1	3.2	-2.9	0.6	-0.2	0.1
C[C@@H]1CN([C@@H](C)CO)C(=O)c2cc(N(C)C)ccc2O[C@H]1CN(C)S(=O)(=O)c1ccccc1	78.5*	4.8	2.7	-0.4	6.1
C[C@@H]1CCCCO[C@H](CN(C)Cc2ccc(C(F)(F)F)cc2)[C@H](C)CN([C@H](C)CO)C(=O)c2cc(NC(=O)C3CCCCC3)ccc2O1	-8.7	x	x	0.0	x
COc1ccc(NC(=O)N(C)C[C@@H]2Oc3ccc(NS(=O)(=O)c4ccccc4)cc3C(=O)N([C@@H](C)CO)C[C@@H]2C)cc1	2.8	7.1	1.2	0.7	3.4
COc1ccc2c3c(n(C)c2c1)[C@H](CO)N(Cc1ccccc1)CC31CCN(C(=O)C2CC2)CC1	-1.7	-102.4	2.0	-0.1	-5.3
COc1ccc(NC(=O)c2ccc(NC(=O)CN3CCN(c4ccccc4OC)CC3)cc2)cc1	3.8	-26.1	-0.3	43.4*	2.3
O=C(CNC(=O)c1ccccc1)OCC(=O)c1ccccc1Cl	28.4*	-7.7	-2.8	0.0	-1.6
CNC(=O)C[C@H]1CC[C@H]2[C@@H](COc3ccc(NC(=O)c4cccc(F)c4)cc3C(=O)N2C)O1	11.4	4.7	0.1	-0.2	-1.1
CCC12CN3CC(CC)(CN(C1)C3c1ccc([N+](=O)[O-])o1)C2=O (centres undefined)	4.8	7.0	0.2	43.3*	4.8
CN1CCN(C(=O)C2=C[C@H](c3ccc(C(F)(F)F)cc3)C[C@H](OCc3ccc(CO)cc3)O2)CC1	46.7*!	5.0	1.4	-0.3	4.1
CN(C)CCn1nnnc1SCC1=C(C(=O)O)N2C(=O)[C@@H](NC(=O)Cc3csc(N)n3)[C@H]2SC1	12.8	-22.5	-3.6	-0.1	0.3
C#CCOCCOCCOCCNc1nc(N2CCN(C(=O)[C@H](CCCCN)n3cc(CN)nn3)CC2)nc(N2CCN(C(=O)[C@H](CCCCN)n3cc([C@@H](N)CC(N)=O)nn3)CC2)n1	-7.9	44.0	40.3*	0.0	6.3
